Data: PubChem BioAssay AID720565 (National Center for Advancing Translational Sciences (NCATS), 2013)
Records with an inconclusive call do not appear. Activity calls are given as the source filed them. Calls come from the whole dose curve; as a rule, active = well fitted activation curve with a large enough effect; inconclusive = small, poorly fitted or top-dose-only effect; inactive = no such curve, though single readings can be large or run the other way.
Potency is the fitted concentration of half-maximal effect.

Test: qHTS for small molecules that induce genotoxicity in ELG1 expressing cells: Confirmatory Assay for Cherry-picked Compounds; note: nearly all actives have a fitted effect of over 35% in size; for activation: % of control where 0% means no effect
Conditions: ELG1-luciferase reporter cells, luminescence, 16 h; series mostly up to 46.1 µM; activation: at the top concentration
Text: Cancer cells divide rapidly compared to normal cells in the body. During cell division, cancer cells need to duplicate their genome by DNA replication. The failure of genome duplication leads to cancer cells' death. Therefore, inhibitors of DNA replication could specifically kill cancer cells. Based on this concept, many chemotherapeutic agents were developed and have been used to treat cancer patients. However, there are a limited number of agents available in the clinical setting, and some of those that do exist have low efficacy and severe side effects. Therefore, if we can find the compounds that effectively block DNA replication either by directly damaging DNA or by inhibiting other cellular mechanisms, the options for cancer treatment will be broadened. We developed a quantitative high-throughput ELG1-luciferase reporter gene assay. Since the level of human ELG1 protein is enhanced in response to genetic stresses, increases in luciferase activity can be used to identify compounds that cause genetic stress. The data herein is the result of the confirmation assay against the cherry picked compounds selected from the primary qHTS (AID 504466). Activation is the desired outcome for this assay. NIH Chemical Genomics Center [NCGC] NIH Molecular Libraries Probe Centers Network [MLPCN] MLPCN Grant: MH092164 Assay Provider: Kyungjae Myung, National Human Genome Research Institute, NIH
For genotoxicity screening, 2,000 cells/ well (5 uL volume) were dispensed into white, solid-bottom 1536-well plates using a solenoid-based dispenser. Following transfer of 23 nL compound or DMSO vehicle by a pin tool, the plates were incubated 16 hr at 37 C, 5% CO2. Five microliter of ONE-Glo reagent (Promega) was then added to each plate. The assay plates were incubated for 30 min at room temperature followed by quantification of the luciferase activity using the PerkinElmer ViewLux CCD-based plate reader.
For O=C(CCl)c1ccc(O)c(O)c1, the “activation” value was -1.84% (inactive). For CCCC(=O)O[C@@H]1[C@@H](C)[C@@]2(O)[C@@H](C=C(CO)C[C@]3(O)C(=O)C(C)=C[C@@H]23)[C@@H]2C(C)(C)[C@]12OC(=O)CCC, the Potency was 99.6 nM (active). In the case of CCCSc1ccc2nc(NC(=O)OC)[nH]c2c1, the Potency is reported as 8880 nM (active). For C[C@@H]1C[C@@H]2[C@H]([C@H]3C=C(COC(=O)c4ccccc4)[C@@H](O)[C@]4(O)[C@@H](O)C(OC(=O)c5ccccc5)=C[C@@]14C3=O)C2(C)C, the Potency was 500 nM (active). For C=C(C)[C@@]12OC3(c4ccccc4)O[C@@H]1[C@@H]1[C@@H]4O[C@]4(CO)[C@@H](O)[C@]4(O)C(=O)C(C)=C[C@H]4[C@@]1(O3)[C@H](C)[C@H]2OC(=O)/C=C/C=C/c1ccccc1, the Potency was 50 nM (active). In the case of CCCCCCCCCCCCCC(=O)O[C@@H]1[C@@H](C)[C@@]2(O)[C@H](C=C(CO)C[C@]3(O)C(=O)C(C)=C[C@@H]23)[C@@H]2C(C)(C)C12OC(C)=O (some centres not stated), the Potency is reported as 8.9 nM (active). In the case of CC(=O)OCC1=C[C@H]2[C@@H]3C(C)(C)[C@]3(OC(=O)Cc3ccccc3)C[C@@H](C)[C@]2(O)[C@@H]2C=C(C)C(=O)[C@@]2(O)C1, the Potency is reported as 396 nM (active).
